What is called inhibition is the relative decrease from the control value, in per cent.

The text below walks through data of PubChem BioAssay AID602399 (Sanford-Burnham Center for Chemical Genomics, 2012).

Structures are written as SMILES. About 2,800 (0.78%) of roughly 360,000 compounds were called active. The sample holds actives, similar compounds and a random draw of the others, so the mix is not that of the screen. Cut-off read from the data, not from the text of the source: active = inhibition above about 26%; inactive = the rest.

The subject of this test is Nicotinate-nucleotide adenylyltransferase NadD (Staphylococcus aureus N315). Briefly: inhibitors of S. aureus NadD, primary screen, biochemical, colorimetric, uHTS (AID 602399). As to conditions: purified NadD enzyme, colorimetric absorbance read-out; at 20 µM; hits give high values.
`Cc1cccc(N2C(=O)NC(=O)/C(=C\c3cnn(-c4ccccc4)c3)C2=O)c1`: the inhibition is 31.6% (active).

Take `CC1=CC(=Cc2sc3ccccc3[n+]2C)C=C(C)O1`: the inhibition was 1.49% (inactive).

`COC(=O)CN1C(=O)C2(C(C(=O)OC)=C(N)Oc3ccccc32)C2=C1CC(C)(C)CC2=O` (stereo not given): the inhibition was -11.2% (inactive).

As to `O=C1NC(=O)N(Cc2ccco2)C(=O)/C1=C\c1ccc(-c2ccc(F)cc2)o1`, the inhibition was 38.2% (active).

Consider `Clc1ccc2nc3c(c(-c4ccccc4)c2c1)CNCC3`, for which the inhibition is -4.51% (inactive).

For the compound `CCN1C(=O)NC(=O)C2(CCCC2)C1=O`, the inhibition was 1.24% (inactive).

As for `O=c1[nH]c(CN2CC=C(c3ccccc3)CC2)nc2scc(-c3cccs3)c12`, the inhibition was 29.6% (active).

As to `CCCCCn1c(=O)c(C(=O)NCc2ccccc2)c(O)c2ccccc21`, the inhibition was 1.88% (inactive).

Take `CC1(C)C(c2ccccc2)=NC(c2cccnc2)=[N+]1[O-]`: the inhibition is -1.36% (inactive).

With `CCCCn1c(=O)c(C(=O)Nc2ccccc2Cl)c(O)c2ccccc21`, the inhibition is -7.15% (inactive).

On to `CCCCCn1c(=O)c(C(=O)Nc2c(C)n(C)n(-c3ccccc3)c2=O)c(O)c2ccccc21`, for which the inhibition was 29.9% (active).

For the compound `COC1=C[C@@H]2[C@@H]3Cc4ccc(OC)c(O)c4[C@]2(CCN3C)CC1=O`, the inhibition was 3.24% (inactive).

Consider `COC1C(O)C(C)OC(OC2CCC3(C=O)C(CCC4C3CCC3(C)C(C5=CC(=O)OC5)CCC43O)C2)C1O` (stereo not given), for which the inhibition is -4.34% (inactive).

As for `COC(=O)C1=C(c2cc3ccccc3o2)C[C@@H]2CC[C@H]1N2C(=O)NC1CCCCC1`, the inhibition was 0.201% (inactive).

Consider `O=C(Cn1c(=O)n(CC2CS2)c2ccccc21)N1CCCCC1` (stereo not given), for which the inhibition was -1.82% (inactive).

As to `Cc1cccc(NC(=O)N2CC3CC(C2)c2cccc(=O)n2C3)c1` (stereo not given), the inhibition was -1.21% (inactive).

In the case of `COc1cccc(-c2nc3ccc(N4CCN(C)CC4)cc3[nH]2)c1`, the inhibition was -5.51% (inactive).

As to `COCc1cc(OC(=O)N(C)C)nc(-c2ccc(C)c(Cl)c2)n1`, the inhibition is -4.84% (inactive).

Consider `c1cc2c(cc1C1OCC3C(c4ccc5c(c4)OCO5)OCC13)OCO2` (stereo not given), for which the inhibition was 1.25% (inactive).

Consider `CCOC(=O)c1c(C)c(C(=O)N2CCC3(CC2)OCCO3)c(C)n1CC`, for which the inhibition is -2.05% (inactive).
